From PubChem BioAssay (NCI)
Values joined by “and” are separate entries in the source; they are usually repeats but may differ in a detail not shown here. Identical values can stand only once. About 79,000 compounds went through this panel and 15% of them were active in at least one assay; those are over-represented in the sample as a whole. Cut-off read from the data, not from the text of the source: active = growth inhibition above about 70%; inactive = the rest. Where a SMILES comes first, the peptide text is derived from it. [ ]: non-standard residue; d: D form. ξ: configuration not given here. ξF = NC(Cc1ccccc1)C(=O)O

Key:
[1] = NCI Yeast Anticancer Drug Screen. Data for the rad50 strain (AID 155);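 note: 0% = growth of vehicle-only cultures of the same strain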; settings: S. cerevisiae rad50 strain growth inhibition; at 50.0 µM; active compounds read high
Outline: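 A DNA repair-deficient yeast mutant serves as the test organism; compound-induced growth inhibition is calculated against vehicle-treated cells.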

[2] = NCI Yeast Anticancer Drug Screen. Data for the mec2-1 strain (AID 157); settings: S. cerevisiae mec2-1 strain, at 50.0 µM, active compounds read high
Outline: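 Each compound was tested on mec2-1 yeast, a strain altered in DNA damage repair or cell cycle control. Growth inhibition is reported relative to vehicle.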

[3] = NCI Yeast Anticancer Drug Screen. Data for the sgs1 mgt1 strain (AID 161);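 note: 0% = growth of cultures given vehicle only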; settings: S. cerevisiae sgs1 mgt1 strain, at 50.0 µM, active compounds read high
Outline: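 Test agents were incubated with a DNA-repair-mutant yeast strain. Growth was then read and compared against vehicle-treated controls.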

[4] = NCI Yeast Anticancer Drug Screen. Data for the cln2 rad14 strain (AID 165);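 note: 0% = growth equal to vehicle treated cultures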; settings: S. cerevisiae cln2 rad14 strain, at 50.0 µM, active compounds read high
Outline: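 Test compounds were added to cln2 rad14 yeast cultures; inhibition of growth was then determined by comparison with vehicle treatment.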

[5] = NCI Yeast Anticancer Drug Screen. Data for the bub3 strain (AID 167); settings: S. cerevisiae bub3 mutant strain, at 50.0 µM, active compounds read high
Outline: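 Inhibition values come from growth of compound-treated mutant yeast normalised to vehicle-treated controls.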

[6] = NCI Yeast Anticancer Drug Screen. Data for the mlh1 rad18 strain (AID 175); settings: S. cerevisiae mlh1 rad18 strain growth inhibition; at 50.0 µM; active compounds read high
Outline: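 Inhibition values reflect reduced growth of mutant yeast versus vehicle-treated controls following compound exposure; the mutations affect DNA damage repair.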

Measured: growth inhibition

O=C1OCC/C1=C\c1ccco1
inactive: [1] 9.55% and -9.2% | [2] 2.2% and 3.9% | [3] 6.15% and 9.15% | [4] -19.1% and 10.9% | [5] -6.75% and 17.9% | [6] 10.3% and -6.35%

NCC(=O)NC(Cc1ccccc1)C(=O)O (configuration not stated) (H-Gly-[ξF]-OH)
inactive: [1] -28.9% and -14.6% | [2] -14.6% and -12.2% | [3] -1% and -20.6% | [4] -3.9% and -2.65% | [5] -8.25% and -10% | [6] -3.75% and -13.3%

O=[N+]([O-])c1ccc(S(=O)(=O)Cl)cc1
inactive: [1] 53.2% and 20.5% | [2] -3.75% and 6.75% | [3] 30.9% and 44.5% | [4] 35.8% and 23.1% | [5] 28.1% and 6.15% | [6] 52% and 52.5%

CCOC(=O)C1=C(C)NC(=O)NC1c1ccccc1 (configuration not stated)
inactive: [1] 9.5% and -7% | [2] 15.1% and -20.2% | [3] -0.15% and 4.45% | [4] -19.1% and 6.95% | [5] -0.9% and 15.2% | [6] 35.9% and -8.4%

CC(=O)c1c(-c2cccc3ccccc23)c(C#N)c(=S)n(C2OC(CO)C(O)C(O)C2O)c1C (configuration not stated)
inactive: [1] -18.7% and 15.5% | [2] 12.1% and 15% | [3] 2.25% and 32% | [4] 12.3% and 28.2% | [5] 21.1% and 32.1% | [6] 1.55% and 44.9%

OCCCc1ccncc1
inactive: [1] -6.05% and -8.55% | [2] -4.65% and -4.7% | [3] 2.9% and 4.75% | [4] 8.7% and -7.9% | [5] 3.25% and -0.55% | [6] 12.2% and 7.85%

CCCCC(CC)CCC(C)OC(=O)CCl (configuration not stated)
inactive: [1] 15.4% and 0.5% | [2] -2.8% and -6.75% | [3] 2.5% and -19.6% | [4] -36.4% and -22.6% | [5] -6.25% and -15.2% | [6] -1.9% and 10.2%

CCOC(=O)C(c1ccccc1)c1cccc(C(C(=O)OCC)c2ccccc2)n1 (configuration not stated)
inactive: [1] 3.1% and 8.55% | [2] 0.2% and 0.1% | [3] -16.9% and -33.5% | [4] -3.05% and -41.7% | [5] 1.8% and -3.6% | [6] 17.6% and -13.7%

CC(=O)CCC1CC(=O)OC1(C)C (configuration not stated)
inactive: [1] -37.6% and 0.75% | [2] -30% and -11.2% | [3] -14.3% and -15.4% | [4] 7.85% and -5.75% | [5] -26.2% and -5.35% | [6] -26.2% and 23.8%

OCC(O)C(O)C1OC(O)C(O)C(O)C1O (configuration not stated)
inactive: [1] 1.1% and -15.8% | [2] 0.45% and -15.2% | [3] 3.1% and -4.25% | [4] -8.25% and -17.1% | [5] 0.25% and -1.65% | [6] 7.85% and -7.65%

NCCC(=O)c1ccccc1
inactive: [1] -8.25% and 0.05% | [2] -4.2% and 6.2% | [3] -14.6% and -1.4% | [4] -17.4% and 7.65% | [5] -19.5% and 7.95% | [6] -2.7% and 25.3%

COC(=O)CCC1C(C)(C(C)=O)CCC2C1(C)CCC1(C)C3CC(C)(C)CCC3(C)CCC21C (configuration not stated)
inactive: [1] 1.65% and 1.05% | [2] 1.05% and -5.35% | [3] -11.8% and -15.2% | [4] -7.8% and -3.65% | [5] -3.9% and -2.15% | [6] 13.8% and 4.4%

COC1OCCC(n2c(C)cc3c(N)ncnc32)C1O (configuration not stated)
inactive: [1] -7.3% and 1.55% | [2] -19.2% and -8.6% | [3] -28.6% and -11.8% | [4] -4.15% and -1.7% | [5] -22.1% and -20.6% | [6] -29.2% and 2.05%

CC(=O)Nc1cc(NC(C)=O)c2ccccc2c1O
inactive: [1] -2.65% and 4.1% | [2] 22% and 5.85% | [3] 13.2% and 8% | [4] 6.05% and 25.1% | [5] 18.9% and 14.3% | [6] 2.7% and 6.75%

C=C1C[C@]23C[C@@]1(O)CC[C@H]2[C@@]12C=C[C@H](O)[C@@](C)(C(=O)O1)[C@H]2[C@@H]3C(=O)O
inactive: [1] -20.4% and -0.7% | [2] -39.5% and -16.6% | [3] -31.1% and -1.3% | [4] 0.4% and 0.9% | [5] -51.8% and -18.1% | [6] -52.4% and -3%

COc1ccc(C(C)=O)cc1OC
inactive: [1] -0.95% and 6.35% | [2] -7.9% and -3.4% | [3] -1.4% and -3.3% | [4] 2.75% and -6.5% | [5] 3.25% and 2.6% | [6] -4.15% and 1.65%

O=C1NC(=S)S/C1=C/c1ccnc2ccccc12
inactive: [1] 18.2% and 6.7% | [2] 14.8% and 9.3% | [3] 19.4% and -3.1% | [4] 20.9% and -32.1% | [5] 5.45% and -8.75% | [6] 1.25% and -11.6%

COC(=O)NC1C(=O)OC(C2OC2(C)C)C1(C)C (configuration not stated)
inactive: [1] -4% and -2.5% | [2] -22.9% and -12.8% | [3] -5.3% and -32.8% | [4] 4.35% and -7.9% | [5] -17.1% and -31.4% | [6] -6.15% and -27.4%

S=C(S)NCCNC(=S)S.[Cu+2]
inactive: [1] 1.15% and 27.4% | [2] -8.7% and -11.9% | [3] -0.6% and 6.45% | [4] -41.2% and -56.4% | [5] -18.2% and -14.6% | [6] 5.3% and -15.5%

O=C(O)c1cc([N+](=O)[O-])c2c(c1)P(=O)(O)c1cc(C(=O)O)cc([N+](=O)[O-])c1O2
inactive: [1] 19.9% and 10.8% | [2] -1.35% and 3.05% | [3] 7.65% and 4.55% | [4] 5.9% and 4.05% | [5] -0.6% and -2.1% | [6] 13.7% and 7.85%

CCCCc1ccc(OC2OC(COC(C)=O)C(OC(C)=O)C(OC(C)=O)C2OC(C)=O)cc1 (configuration not stated)
inactive: [1] -29.1% and -28.1% | [2] -14.3% and 6.7% | [3] -42.8% and -12.9% | [4] -4.35% and 17.6% | [5] -32.5% and -4.9% | [6] -35.5% and -0.5%

Cc1cc(C)c(C(=O)C(C)C(c2ccccc2)c2ccc(Cl)cc2)c(C)c1 (configuration not stated)
inactive: [1] -16.4% and -14.6% | [2] -19.2% and -5.7% | [3] -12.8% and -16.1% | [4] 17.8% and -2.55% | [5] -8.7% and -10.6% | [6] -15.2% and -2.45%
